Assay outcomes (PubChem)
Cruzain noTriton = cruzain (T. cruzi) inhibition without detergent; P25779; purified cruzain, Z-FR-AMC fluorescence, no detergent; Potency, µM, without a hit: max response, negative = inhibition, hits mostly inhibitors; hit rate 2.3% among 200,000;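 note: plate controls were enzyme without inhibitor for no effect and buffer without enzyme for full effect; nearly all actives have a fitted effect of over 40% in size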
Target sequence (P25779 123-467 limits assumed): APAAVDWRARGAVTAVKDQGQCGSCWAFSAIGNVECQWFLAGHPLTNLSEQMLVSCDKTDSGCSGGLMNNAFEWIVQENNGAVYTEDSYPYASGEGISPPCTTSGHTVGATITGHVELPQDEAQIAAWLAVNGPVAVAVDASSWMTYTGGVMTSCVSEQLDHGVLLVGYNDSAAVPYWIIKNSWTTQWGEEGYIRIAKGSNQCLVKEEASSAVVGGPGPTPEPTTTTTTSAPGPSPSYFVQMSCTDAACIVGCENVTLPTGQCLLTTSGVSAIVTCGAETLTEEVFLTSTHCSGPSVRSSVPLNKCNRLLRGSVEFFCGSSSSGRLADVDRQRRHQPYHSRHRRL
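Detergent-free condition (0.00005% Triton X-100) in acetate buffer pH 5.5 with DTT. 1.5 nM enzyme and compound were pre-mixed 15 min, then 2 uM Z-FR-AMC substrate added; reaction progress from fluorescence change between first and third reads (60 s).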
Cruzain Triton = blocks cruzain activity in presence of Triton detergent. Potency, µM, without a hit: max response, negative = inhibition, hits mostly inhibitors. hit rate 0.43% among 200,000. purified cruzain, Z-FR-AMC fluorescence, 0.01% Triton. P25779. AID 1478;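 note: plate controls were neutral wells for no effect and buffer without enzyme for full effect; nearly all actives have a fitted effect of over 40% in size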
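15 min RT preincubation of 1.5 nM cruzain with compound, then 2 uM Z-FR-AMC added; kinetic AMC fluorescence, 60 s delta. Triton X-100 0.01%, pH 5.5.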
Starred values were filed as active, the others as inactive. Most compounds without a hit are left out; they make up all but 2.6% or so of the library. Calls come from the whole dose curve; as a rule, active = well fitted curve in the direction sought with a large enough effect; inconclusive = small, poorly fitted or top-dose-only effect, or another doubt; inactive = no such curve, though single readings can be large; an effect the other way counts as inactive or inconclusive. Potency is the fitted concentration of half-maximal effect.

Results for CCc1ccc(NS(=O)(=O)c2c(-c3ccccc3)csc2C(=O)OC)cc1 ?
Cruzain noTriton: inconclusive; Cruzain Triton: -12%

Results for O=C(CSc1nc2c([nH]c3ccccc32)c(=O)n1-c1ccc(Cl)cc1)N1CCCC1 ?
Cruzain noTriton: -1%; Cruzain Triton: 0%

Results for COc1ccc(-c2nnc(CSc3nc4ccccc4c(=O)n3C)o2)cc1OC ?
Cruzain noTriton: inconclusive; Cruzain Triton: 0%

How did CN(C)CCN(Cc1ccccc1)S(=O)(=O)c1ccc(-c2cc(C(F)(F)F)on2)s1 do in these assays?
Cruzain noTriton: -6%; Cruzain Triton: 1%

Results for CCCCCC(=O)Nc1nc(C)c(-c2csc(Nc3cc(Cl)ccc3OC)n2)s1 ?
Cruzain noTriton: 3.2µM*; Cruzain Triton: 0%

How did Cc1cccc(C)c1Nc1sc(C(=O)c2ccccc2)c(N)c1C(=O)Nc1ccc(F)cc1 do in these assays?
Cruzain noTriton: inconclusive; Cruzain Triton: -3%

How did Cc1cc(C)cc(Nc2sc(C(=O)c3ccccc3)c(N)c2S(=O)(=O)c2ccccc2)c1 do in these assays?
Cruzain noTriton: 10µM*; Cruzain Triton: 0%

What do the screens show for `Cc1ccccc1NC(=O)CSc1ccc(-c2ccco2)nn1`?
Cruzain noTriton: 2%; Cruzain Triton: -3%

Results for COc1ccc(OC)c(Nc2nc(-c3sc(NC(=O)CC(C)C)nc3C)cs2)c1 ?
Cruzain noTriton: -29%; Cruzain Triton: -1%

What do the screens show for `O=C(Cn1c(=O)n(Cc2ccc3c(c2)OCO3)c(=O)c2oc3ccccc3c21)Nc1ccccc1F`?
Cruzain noTriton: -15%; Cruzain Triton: 0%

What do the screens show for `COc1ccccc1C(=O)Nc1ccc2c(c1)nc(CCNC(C)=O)n2C`?
Cruzain noTriton: -10%; Cruzain Triton: 1%

What do the screens show for `CC(/C=C(\NC(=O)c1ccccc1)C(=O)N=Nc1c(O)[nH]c2ccc(C)cc12)=C\c1ccccc1`?
Cruzain noTriton: 25µM*; Cruzain Triton: -2%

How did O=C(Nc1c(C(=O)N2CCN(c3ccccc3F)CC2)oc2ccccc12)c1ccccc1F do in these assays?
Cruzain noTriton: 20µM*; Cruzain Triton: -5%

Results for COc1ccccc1NC(=O)c1ncn(-c2ccccc2)n1 ?
Cruzain noTriton: -3%; Cruzain Triton: -4%

Results for COc1ccc(-c2nc3cnc(Nc4ccccc4)nc3n(Cc3cccs3)c2=O)cc1 ?
Cruzain noTriton: -1%; Cruzain Triton: 0%

Results for Cc1cc(C)c(NC(=O)C(C)n2nnc3sc(-c4ccccc4)cc3c2=O)c(C)c1 (stereo not given) ?
Cruzain noTriton: inconclusive; Cruzain Triton: 4%

How did CCOC(=O)C1CCN(c2nc(-c3ccccc3)nc3c2oc2ccccc23)CC1 do in these assays?
Cruzain noTriton: 20µM*; Cruzain Triton: -10%

What do the screens show for `COCCn1c(=O)c(CCc2ccccc2)nc2cnc(Nc3cccc(OC)c3)nc21`?
Cruzain noTriton: 1%; Cruzain Triton: 3%

What do the screens show for `Cn1cccc1C(=O)N1CCC2(CC1)CCN(c1cccc(-c3ccccc3)c1)CC2`?
Cruzain noTriton: inconclusive; Cruzain Triton: -2%

What do the screens show for `CCOC(=O)c1c(NC(=O)C(C)N2CCN(S(=O)(=O)c3cccs3)CC2)sc2c1CCC(C)C2` (stereo not given)?
Cruzain noTriton: 7.9µM*; Cruzain Triton: -1%

Results for Cc1ccc(Cl)cc1-n1nnc(-c2nsc(NC(=O)c3ccccc3Cl)n2)c1C ?
Cruzain noTriton: 3.2µM*; Cruzain Triton: -5%

Results for CCc1ccccc1N1CC(c2nc3ccccc3n2Cc2cccc(C)c2)CC1=O (stereo not given) ?
Cruzain noTriton: inconclusive; Cruzain Triton: -11%

What do the screens show for `Cc1ccc(C)c(NC(=S)NC(NC(=O)N(C)C)C(Cl)(Cl)Cl)c1` (stereo not given)?
Cruzain noTriton: -6%; Cruzain Triton: 6%

What do the screens show for `COc1ccccc1CNC(=O)c1ccc2c(c1)nc(C)n2-c1ccccc1OC`?
Cruzain noTriton: 9%; Cruzain Triton: -3%

What do the screens show for `CCn1cc(C(=O)NCCOC)c(=O)c2cc(S(=O)(=O)N3CCOCC3)ccc21`?
Cruzain noTriton: -2%; Cruzain Triton: -5%

What do the screens show for `CCS(=O)(=O)c1ccc(C(=O)N2CCN(c3nc4c(OC)ccc(C)c4s3)CC2)cc1`?
Cruzain noTriton: inconclusive; Cruzain Triton: -9%

What do the screens show for `N#CCCn1c(=O)c(-c2ccc(F)cc2)nc2cnc(OCc3ccccc3)nc21`?
Cruzain noTriton: 18%; Cruzain Triton: 2%

What do the screens show for `Cc1ccc(NC(=O)c2cc3c(s2)CCC3)cc1S(=O)(=O)N1CCOCC1`?
Cruzain noTriton: 7%; Cruzain Triton: -5%

Results for C#CCn1c(=NC(=O)c2ccc(S(=O)(=O)N3CCc4ccccc4C3)cc2)sc2cc(S(N)(=O)=O)ccc21 ?
Cruzain noTriton: 10µM*; Cruzain Triton: -22%

How did COc1ccc(/C=N/n2cc(-c3ccc(OC)cc3)nc2N)cc1 do in these assays?
Cruzain noTriton: 32µM*; Cruzain Triton: -8%

Results for O=c1oc2cc(OCc3ccc(F)cc3F)ccc2cc1-c1ccc2ccccc2n1 ?
Cruzain noTriton: 13µM*; Cruzain Triton: -2%

Results for Cc1ccc([N+](=O)[O-])cc1/C=N/Nc1nnnn1-c1ccccc1 ?
Cruzain noTriton: -10%; Cruzain Triton: 1%

How did COc1c2c(c(C(=O)/C=C/C(C)=C/c3ccccc3)c3c1OCO3)CCN(C)C2 do in these assays?
Cruzain noTriton: -3%; Cruzain Triton: 6%

How did CCOc1cc(/C=N\NC(=O)Cn2nc([N+](=O)[O-])cc2C)ccc1OCc1cccc2ccccc12 do in these assays?
Cruzain noTriton: 13µM*; Cruzain Triton: -1%

What do the screens show for `O=C(COC(=O)CNC(=O)c1cccc([N+](=O)[O-])c1)Nc1ccccc1OC(F)F`?
Cruzain noTriton: 20µM*; Cruzain Triton: 16µM*

How did CC(=O)c1ccc(N2CCN(S(=O)(=O)c3ccc4[nH]c5c(c4c3)CCCCC5)CC2)cc1 do in these assays?
Cruzain noTriton: 10µM*; Cruzain Triton: -6%

Results for CCCCn1c(O)c(/C=C2\C=NN=C2c2ccccc2)sc1=S ?
Cruzain noTriton: inconclusive; Cruzain Triton: -4%

How did CC(C)(O)[C@H](O)COc1c2occc2cc2ccc(=O)oc12 do in these assays?
Cruzain noTriton: 0%; Cruzain Triton: 0%

Results for Cc1ccc(S(=O)(=O)NC(=O)Nc2ccccc2F)cc1 ?
Cruzain noTriton: 4%; Cruzain Triton: -2%

Results for Nc1cc2c(nc3c4ccccc4c(N)cc3[n+]2-c2cccc3ccccc23)c2ccccc12 (tested in a mixture with another compound) ?
Cruzain noTriton: 1.3µM*; Cruzain Triton: 0%

Results for CN1CCN(C(=O)c2ccc(C3SCC(=O)N3Cc3ccco3)cc2)CC1 (stereo not given) ?
Cruzain noTriton: -5%; Cruzain Triton: 3%

What do the screens show for `CCCOc1ccc(CNC(=O)C2CCCN(c3nc4c(C)cc(C)cc4s3)C2)cc1` (stereo not given)?
Cruzain noTriton: 4%; Cruzain Triton: -1%

What do the screens show for `Cc1cc(C)cc(OC(C)C(=O)Nc2c(C(=O)c3ccccc3)oc3ccccc23)c1` (stereo not given)?
Cruzain noTriton: -14%; Cruzain Triton: -3%

How did COC(=O)N1CCC2(CCCN(c3ccc(-c4ccccc4)cc3)C2)CC1 do in these assays?
Cruzain noTriton: -5%; Cruzain Triton: -5%

How did COc1ccccc1C(=O)Nc1cc(-c2ccc(C)cc2)no1 do in these assays?
Cruzain noTriton: 4%; Cruzain Triton: -11%
